Assay results as given in PubChem BioAssay (NCATS).
Several values for one entry are separate records, joined by “and”; a condition that tells them apart may be missing. Equal values may be shown once. Records with an inconclusive call do not appear. Activity calls are given as the source filed them. Unless noted, calls follow the shape of the dose curve; as a rule, active = well fitted curve in the direction sought with a large enough effect; inconclusive = small, poorly fitted or top-dose-only effect, or another doubt; inactive = no such curve, though single readings can be large; an effect the other way counts as inactive or inconclusive.

Experiments:
[1] = Cell Viability - N2a (AID 540); conditions: N2a mouse neuroblastoma cell viability; at 92.2 µM (top of the series);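 also: plate controls were DMSO alone for no effect and tamoxifen control for full effect; nearly all actives have a fitted effect of over 45% in size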
In short: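 Mouse neuroblastoma N2a cells (1500/well) were preincubated 5 hr at 37 °C, then exposed to compounds for 40 hr at 37 °C in complete medium. Viability was read as intracellular ATP by CellTiter-Glo luminescence; AC50 from Hill fits.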

[2] = target: Cytochrome P450 3A4 (Homo sapiens) (UniProt P08684); experiment: qHTS Assay for Inhibitors and Substrates of Cytochrome P450 3A4 (AID 884); also: % is scaled to controls: 0 for no effect and ±100 for the full control effect; nearly all actives have a fitted effect of over 50% in size
Cytochrome P450 3A4 (Homo sapiens), sequence (P08684 whole entry, looked up): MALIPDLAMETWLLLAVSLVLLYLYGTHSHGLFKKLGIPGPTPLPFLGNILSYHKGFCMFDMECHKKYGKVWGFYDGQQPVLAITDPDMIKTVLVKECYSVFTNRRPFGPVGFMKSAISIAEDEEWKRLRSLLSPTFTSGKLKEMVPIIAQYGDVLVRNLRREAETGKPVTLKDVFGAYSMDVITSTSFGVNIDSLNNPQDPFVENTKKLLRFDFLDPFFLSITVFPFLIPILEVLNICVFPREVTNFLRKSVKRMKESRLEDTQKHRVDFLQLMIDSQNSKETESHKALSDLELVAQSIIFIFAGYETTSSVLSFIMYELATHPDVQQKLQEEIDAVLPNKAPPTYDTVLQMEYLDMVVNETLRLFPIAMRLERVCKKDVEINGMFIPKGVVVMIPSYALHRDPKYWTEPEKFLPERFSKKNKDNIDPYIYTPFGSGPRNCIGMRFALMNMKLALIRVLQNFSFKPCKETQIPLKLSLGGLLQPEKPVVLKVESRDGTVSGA
In short: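 20 nM human CYP3A4 with 25 uM Luciferin-PPXE (at KM) in 200 mM KPO4, preincubated 10 min with compound; NADPH regeneration started a 60 min RT reaction. Luciferin detected by luminescence, normalized to 57 uM ketoconazole as full inhibition.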

[3] = MultiTox-Fluor Cytotoxicity Assay - LYMP1-001 - Dead Cells (AID 946);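 also: 0% = DMSO and 100% = tetraoctylammonium bromide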
In short: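 In this qHTS, 15 uM tetraoctylammonium bromide defined 100% and DMSO defined basal activity. Lymphoblastoid cells (LYMP1-001, 2500 per well) received compound for 16 hr at 37 C before a fluorogenic dead-cell substrate readout at 485/520 nm.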

[4] = Cell Viability - LYMP1-002 - Assay at 16 hr (AID 948);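 also: 0% = DMSO alone and full effect = 92 µM tetraoctylammonium bromide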
In short: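 In this qHTS, lymphoblastoid LYMP1-002 cells (human) receive compounds for 16 hr at 37 C. Viability is taken from CellTiter-Glo ATP luminescence, and AC50 derives from standard Hill fits.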

[5] = MultiTox-Fluor Cytotoxicity Assay - LYMP1-003 - Live Cells (AID 962);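 also: 0% = DMSO only and full loss = 92 µM tetraoctylammonium bromide; cytotoxic hits lower the live-cell protease signal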
In short: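 LYMP1-003 human lymphoblastoid cells (2500/well) in complete medium were preincubated 5 hr at 37 C, then exposed to compounds for 16 hr at 37 C. Live-cell protease cleavage of GF-AFC read by fluorescence (Ex/Em 405/510); AC50 from Hill fits.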

[6] = Cell Viability - LYMP1-003 - Assay at 24 hr (AID 963);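 also: plate controls were DMSO only for no effect and tetraoctylammonium bromide positive control for full effect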
In short: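 Human lymphoblastoid LYMP1-003 cells (2500/well) were rested 5 hr at 37 C, then exposed to compounds in complete medium for 24 hr at 37 C. Cellular ATP was quantified by CellTiter-Glo luminescence, and AC50 values came from Hill fits of concentration-response data.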

[7] = Cell Viability - LYMP1-003 - Assay at 40 hr (AID 964); also: % is scaled to controls: 0 for no effect and ±100 for the full control effect; nearly all actives have a fitted effect of over 60% in size
In short: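 Human lymphoblastoid LYMP1-003 cells, 2500/well in complete medium, rested 5 hr at 37 C, then exposed to compounds for 40 hr at 37 C. Viability read as intracellular ATP by CellTiter-Glo luminescence; AC50 from Hill fits of concentration-response data.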

[8] = Cell Viability - LYMP2-003 (AID 965);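 also: cells exposed to compounds for 24 h before reading; 0% = DMSO only and full effect = 92 µM tetraoctylammonium bromide; nearly all actives have a fitted effect of over 50% in size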
In short: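 qHTS, human lymphoblastoid line, 2500 cells/well, complete medium. 24 h drug, 37 C. ATP-based luminescent readout; Hill-fit AC50.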

[9] = Cell Viability - LYMP2-017 (AID 972); also: % is scaled to controls: 0 for no effect and ±100 for the full control effect; nearly all actives have a fitted effect of over 55% in size
In short: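 Human lymphoblastoid cells (2500/well) were seeded in complete medium, held 5 hr at 37 C, then exposed to compounds for 24 hr at 37 C. Intracellular ATP was read by CellTiter-Glo luminescence after 30 min at room temperature, with AC50 values from Hill-equation fits.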

[10] = Cell Viability - LYMP2-025 (AID 976);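 also: plate controls were DMSO only for no effect and tetraoctylammonium bromide control for full effect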
In short: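 Human lymphoblastoid LYMP2-025 cells (2500/well) were pre-incubated 5 hr at 37 C, then treated with compounds for 24 hr at 37 C in complete medium. Viability was read as intracellular ATP by CellTiter-Glo luminescence; AC50 from Hill fits.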

[11] = Cell Viability - LYMP2-002 (AID 977);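 also: plate controls were DMSO only for no effect and 92 µM tetraoctylammonium bromide for full effect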
In short: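 Luminescent ATP readout (CellTiter-Glo, 30 min room temperature) after 24 h compound exposure at 37 C of a human lymphoblastoid line, 2500 cells/well. AC50 values derived by standard Hill fitting of qHTS concentration-response data.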

[12] = Cell Viability - LYMP2-007 (AID 979);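 also: cells exposed to compound for 24 h before reading; 0% = DMSO only and the negative end = 92 µM tetraoctylammonium bromide; nearly all actives have a fitted effect of over 60% in size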
In short: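 Human lymphoblastoid cells (2500/well) were plated in complete medium, incubated 5 hr at 37 C, then exposed to compounds for 24 hr at 37 C. Intracellular ATP was read by CellTiter-Glo luminescence after 30 min at room temperature; AC50 from Hill fits.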

[13] = Cell Viability - LYMP2-008 (AID 980); also: % is scaled to controls: 0 for no effect and ±100 for the full control effect; nearly all actives have a fitted effect of over 60% in size
In short: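 Human lymphoblastoid cells (2500/well) were plated, held 5 hr at 37 C, then exposed to compounds for 24 hr at 37 C in complete medium. Intracellular ATP was read by CellTiter-Glo luminescence; AC50 from Hill-fitted concentration-response.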

[14] = Cell Viability - LYMP2-014 (AID 983);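 also: plate controls were DMSO only for no effect and 92 µM tetraoctylammonium bromide for full effect; nearly all actives have a fitted effect of over 50% in size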
In short: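 Human lymphoblastoid cells (2500/well) were pre-incubated 5 hr at 37 C, then exposed to compounds in complete medium for 24 hr at 37 C. Intracellular ATP was read by CellTiter-Glo luminescence after 30 min at room temperature; AC50 from Hill fits.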

[15] = Cell Viability - LYMP1-002 - Assay at 24 hr (AID 993); also: % is scaled to controls: 0 for no effect and ±100 for the full control effect
In short: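 Human lymphoblastoid LYMP1-002 cells, 2500/well in complete medium, were treated with compounds for 24 h at 37 C; intracellular ATP was read by CellTiter-Glo luminescence. AC50 values came from Hill-equation fits of qHTS concentration-response data.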

[16] = target: Peroxisome proliferator-activated receptor alpha (Homo sapiens) (UniProt Q07869); experiment: qHTS assay for small molecule agonists of the peroxisome proliferator-activated receptor alpha (PPARalpha) signaling pathway (AID 651778); conditions: PathHunter PPARalpha complementation, chemiluminescence, 6 h; hits give high values; also: % of control where 0% means no effect
Peroxisome proliferator-activated receptor alpha (Homo sapiens), sequence (Q07869 whole entry, looked up): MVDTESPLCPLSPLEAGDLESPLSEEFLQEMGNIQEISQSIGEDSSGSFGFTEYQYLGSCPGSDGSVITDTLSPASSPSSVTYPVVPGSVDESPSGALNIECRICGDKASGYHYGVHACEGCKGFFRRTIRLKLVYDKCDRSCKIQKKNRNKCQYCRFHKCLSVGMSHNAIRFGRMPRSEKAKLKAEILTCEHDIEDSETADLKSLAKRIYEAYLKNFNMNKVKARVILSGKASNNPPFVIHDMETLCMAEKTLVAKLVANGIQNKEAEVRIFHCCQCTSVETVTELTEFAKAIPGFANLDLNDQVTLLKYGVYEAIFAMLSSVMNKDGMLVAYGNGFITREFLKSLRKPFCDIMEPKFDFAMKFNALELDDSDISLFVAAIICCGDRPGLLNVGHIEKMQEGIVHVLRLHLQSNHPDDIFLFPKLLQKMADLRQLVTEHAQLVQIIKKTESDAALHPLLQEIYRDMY
In short: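 Cells plated at 2,000/well and held overnight at 37 C, 5% CO2, then compound added by pin tool for 6 hr; after PathHunter detection reagent and 60 min at room temperature, chemiluminescence from enzyme complementation was read.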

[17] = qHTS assay for small molecule agonists of the antioxidant response element (ARE) signaling pathway measured by Nrf2-dependant transcriptional activity (AID 720636; active = well fitted curve in the direction sought with a large enough effect in the repeat runs; an effect the other way counts as inactive or inconclusive;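 also: HepG2 cells with an ARE-driven luciferase reporter; % of control where 0% means no effect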)
In short: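 HepG2 ARE-luc reporter line, 1% dialyzed FBS; 6 hr attachment at 37 C, compound pinned in, 16 hr at 37 C/5% CO2; ONE-Glo, 30 min RT, luminescence read.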

[18] = qHTS assay for small molecule agonists of the antioxidant response element (ARE) signaling pathway measured by Nrf2-dependant transcriptional activity - cell viability counter screen (AID 720653; active = well fitted curve in the direction sought with a large enough effect in the repeat runs; an effect the other way counts as inactive or inconclusive; also: % is scaled to controls: 0 for no effect and ±100 for the full control effect); conditions: ARE-bla HepG2 viability, CellTiter-Glo ATP luminescence, 16 h; hits give low values
In short: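 ARE-bla HepG2 cells (2,000/well) rested 5 hrs at 37C/5% CO2, then exposed to compounds in DMSO for 16 hrs. Viability was read in the same wells as intracellular ATP by luminescence, 30 min at room temperature after reagent addition.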

[19] = qHTS assay for cell viability of HEK293 cells (AID 743288); conditions: ATP luminescence (CellTiter-Glo), 18 h; max response: hits give low values; also: % is scaled to controls: 0 for no effect and ±100 for the full control effect; nearly all actives have a fitted effect of over 50% in size
In short: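 Luminescent ATP quantitation served as the viability read-out. Cells (parental HEK293, 2,000/well) received compounds after at least 5 h at 37 C and were exposed for 18 h before a 30 min room-temperature reagent step.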

[20] = qHTS assay for cell viability of the p53RE-bla HCT-116 cell line (AID 743292); also: % is scaled to controls: 0 for no effect and ±100 for the full control effect; nearly all actives have a fitted effect of over 55% in size
In short: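 Luminescent ATP quantitation (CellTiter-Glo) served as the viability read-out; reagent was added after 16 h compound exposure at 37 C and read after 30 min at room temperature. Cells: p53RE-bla HCT-116, 4,000 per well.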

CC(C)(C)OOC(C)(C)C
inactive: activity change, negative = cytotoxicity [1] -8.54% | Potency [2] | Potency [3] | Potency [4] | Potency [5] | Potency [6] | Potency [7] | Potency [8] | Potency [9] | Potency [10] | Potency [11] | Potency [12] | Potency [13] | Potency [14] | Potency [15] | max response [16] 0.694% | outcome [17] | max response [18] -1.66% | max response [19] 1.9% | Potency [20]

C=C(Cl)Cl
inactive: activity change, negative = cytotoxicity [1] 3.46% | Potency [2] | Potency [3] | Potency [4] | Potency [5] | Potency [6] | Potency [7] | Potency [8] | Potency [9] | Potency [10] | Potency [11] | Potency [12] | Potency [13] | Potency [14] | Potency [15] | max response [16] -2.47% | outcome [17] | max response [18] -2.66% | max response [19] -0.763% | Potency [20]

C=CCOC(C)=O
inactive: activity change, negative = cytotoxicity [1] -14.3% | Potency [2] | Potency [3] | Potency [4] | Potency [5] | Potency [6] | Potency [7] | Potency [8] | Potency [9] | Potency [10] | Potency [11] | Potency [12] | Potency [13] | Potency [14] | Potency [15] | max response [16] 7.33% | outcome [17] | max response [18] -12.1% | max response [19] -4.78% | Potency [20]

CC(O)CCl (stereo not drawn)
inactive: activity change, negative = cytotoxicity [1] 5.86% | Potency [2] | Potency [3] | Potency [4] | Potency [5] | Potency [6] | Potency [7] | Potency [8] | Potency [9] | Potency [10] | Potency [11] | Potency [12] | Potency [13] | Potency [14] | Potency [15] | max response [16] -0.405% and -1.63% | outcome [17] | max response [18] -0.544% and -11.8% | max response [19] 2.39% and -2.48% | Potency [20]

O=C(Cl)C(Cl)(Cl)Cl
inactive: activity change, negative = cytotoxicity [1] 4.93% | Potency [2] | Potency [3] | Potency [4] | Potency [5] | Potency [6] | Potency [7] | Potency [8] | Potency [9] | Potency [10] | Potency [11] | Potency [12] | Potency [13] | Potency [14] | Potency [15] | max response [16] -1.02% | outcome [17] | max response [18] -1.42% | max response [19] -17% | Potency [20]

CCOP(=S)(OCC)SCSC(C)(C)C
inactive: activity change, negative = cytotoxicity [1] -4.96% | Potency [2] | Potency [3] | Potency [4] | Potency [5] | Potency [6] | Potency [7] | Potency [8] | Potency [9] | Potency [10] | Potency [11] | Potency [12] | Potency [13] | Potency [14] | Potency [15] | max response [16] -1.59% and -3.9% | outcome [17] | max response [18] -1.33% and 1.99% | max response [19] -9.58% and -1.13% | Potency [20]

C=CC(=O)OCC
inactive: activity change, negative = cytotoxicity [1] -4.3% | Potency [2] | Potency [3] | Potency [4] | Potency [5] | Potency [6] | Potency [7] | Potency [8] | Potency [9] | Potency [10] | Potency [11] | Potency [12] | Potency [13] | Potency [14] | Potency [15] | max response [16] -5.18% | outcome [17] | max response [18] -9.08% | max response [19] -0.244% | Potency [20]

C=CC(N)=O
inactive: activity change, negative = cytotoxicity [1] 1.31% and 7.69% | Potency [3] | Potency [4] | Potency [5] | Potency [6] | Potency [7] | Potency [8] | Potency [9] | Potency [10] | Potency [11] | Potency [12] | Potency [13] | Potency [14] | Potency [15] | outcome [17] | max response [18] -3.97% and 4.84% and 3.74% | max response [19] -9.64% and 2.95% and 5.31% | Potency [20]

OCC1CO1 (stereo not drawn)
inactive: activity change, negative = cytotoxicity [1] -10.8% | Potency [2] | Potency [3] | Potency [4] | Potency [5] | Potency [6] | Potency [7] | Potency [8] | Potency [9] | Potency [10] | Potency [11] | Potency [12] | Potency [13] | Potency [14] | Potency [15] | max response [16] -0.572% and -0.317% | outcome [17] | max response [18] -5.57% and 1.53% | max response [19] -3.99% and -2.83% | Potency [20]

Cc1ccc2ccccc2c1
inactive: activity change, negative = cytotoxicity [1] -3.22% | Potency [2] | Potency [3] | Potency [4] | Potency [5] | Potency [6] | Potency [7] | Potency [8] | Potency [9] | Potency [10] | Potency [11] | Potency [12] | Potency [13] | Potency [14] | Potency [15] | max response [16] -0.593% | outcome [17] | max response [18] -3.38% | max response [19] 2.28% | Potency [20]
